Assay outcomes (PubChem)
MCF10A rereplic: DNA re-replication induction in MCF 10a cells. MCF 10A DNA re-replication, Hoechst nuclear intensity, 48 h. Potency, µM (highest dose often 46.1 µM), for inactives: top-dose activity, positive = re-replication, actives largely listed as activators. hit rate 2.9% among 350,000; further: % of control where 0% means no effect; nearly all actives have a fitted effect of over 50% in size
SW480 rerep: inducers of DNA re-replication in SW480 colon cancer cells; SW480 DNA re-replication, Hoechst DNA content imaging, 48 h; Potency, µM (series often up to 46.1 µM), for the others: at the highest dose re-replication activation, usual class: activators; hit rate 1.8% among 340,000; AID 624297; further: % of control where 0% means no effect; nearly all actives have a fitted effect of over 55% in size
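Image-based read-out: total Hoechst fluorescence of nuclei (405 nm excitation, 500-530 nm emission), with hits raising the fraction of high-intensity nuclei. SW480 colon cells incubated 48 hr with compounds at 37 C.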
ELG1 DNA repair: blocks ELG1-dependent DNA repair in HEK293T cells; HEK293T ELG1-luciferase reporter, luminescence, 16 h; DNA damage induced by 5-fluorouridine; Potency, µM (doses to about 46.1 µM), inactives show at the highest dose activity change, negative = inhibition, usual class: inhibitors; hit rate 2.3% among 330,000; further: on the % scale 0 is the no-effect control and ±100 the full control effect; nearly all actives have a fitted effect of over 55% in size
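Step one: seed 2,000 cells per well. Step two: pin-transfer compound or DMSO alongside 5-fluorouridine. Step three: incubate 16 hr, 37 °C, 5% CO2. Step four: add ONE-Glo, wait 30 min, read luminescence.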
KB-V1 MDR tox: KB-V1 MDR subline cytotoxicity | KB-V1 MDR cells viability, CellTiter-Glo, 72 h | Potency, µM (highest dose often 46.1 µM), hits mostly cytotoxic | hit rate 3.4% among 400,000 | AID 1347076; further: on the % scale 0 is the no-effect control and ±100 the full control effect; nearly all actives have a fitted effect of over 60% in size
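KB-V1 cells (P-gp-expressing MDR subline of KB-3-1) in phenol-red-free DMEM with 10% FBS were exposed to library compounds over a concentration series for 72 h at 37 degrees C. Viability read by CellTiter-Glo luminescence; concentration-effect curves fitted after normalization.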
KB-3-1 tox: KB-3-1 parental cell cytotoxicity; KB-3-1 viability, CellTiter-Glo ATP luminescence, 72 h; Potency, µM (doses to about 46.1 µM), hits mostly cytotoxic; hit rate 1.4% among 400,000; AID 1347075; further: on the % scale 0 is the no-effect control and ±100 the full control effect; nearly all actives have a fitted effect of over 60% in size
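Using CellTiter-Glo luminescence, growth of non-resistant KB-3-1 adenocarcinoma cells is assessed 72 h after pin-tool compound addition at 37 °C. Normalized responses across the concentration series yield fitted curves.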
Numbers without * were called inactive; i = inactive; ? = inconclusive; nt = no result shown. Shown are actives, neighbours in structure and some others; about 8.2% of the full set was active somewhere. The call rests on the fitted dose curve; in most records, active means well fitted curve in the direction sought with a large enough effect; inconclusive means small, poorly fitted or top-dose-only effect, or another doubt; inactive means no such curve, though single readings can be large; an effect the other way counts as inactive or inconclusive. Potency means the concentration at half of the fitted maximal effect.

SMILES	MCF10A rereplic	SW480 rerep	ELG1 DNA repair	KB-V1 MDR tox	KB-3-1 tox
O=C(C=Cc1cccc(Cl)c1)c1ccccc1	18µM*	15µM*	nt	?	?
Nc1[nH]c(=O)[nH]c(=O)c1N=Nc1ccccc1Cl	23µM*	-9%	16%	?	i
CC[C@@H]1/C=C(\C)C[C@H](C)C[C@H](OC)[C@H]2O[C@@](O)(C(=O)C(=O)N3CCCC[C@H]3C(=O)O[C@H](/C(C)=C/[C@@H]3CC[C@H](Cl)[C@H](OC)C3)[C@H](C)[C@@H](O)CC1=O)[C@H](C)C[C@@H]2OC	6%	1%	nt	nt	nt
COc1ccccc1CNC(=O)C(Cc1ccccc1)NS(=O)(=O)c1ccc2c(c1)CCN2C(C)=O (stereo not drawn)	nt	nt	nt	i	i
O=C(Nc1ccc2oc(-c3ccccc3F)nc2c1)c1ccc2c(c1)OCCO2	?	9%	?	18µM*	i
COc1ccc(Cl)cc1C(=O)NNC(=O)c1nn(C)c(=O)c2ccccc12	16%	-8%	?	i	?
Cc1cc(NC(=O)c2cccc(S(=O)(=O)Nc3cccc(C(=O)O)c3)c2)no1	?	0%	6%	i	i
COc1ccc(/C=C/C(=O)c2ccc([N+](=O)[O-])o2)cc1	2.3µM*	12µM*	?	?	18µM*
Cc1cscc1-c1ccc(C(=O)Nc2c(C)cccc2C)o1	nt	nt	nt	i	?
O=C1CN2Cc3c(ccc(Cl)c3Cl)N=C2N1	7%	?	nt	0.16µM*	i
CCOC(=O)Nc1ccc2c(c1)N(C(=O)OC)c1ccccc1CC2	?	?	-18%	5.8µM*	?
COc1ccc(S(=O)(=O)NCC2CCCN(C(=O)CC3CCCC3)C2)cc1 (stereo not drawn)	?	?	-11%	?	i
CCC(=O)N1CCc2cc(S(=O)(=O)NC(C(=O)Nc3cc(OC)cc(OC)c3)C(C)C)ccc21 (stereo not drawn)	nt	nt	nt	i	i
CCCCNc1c(-c2ccc(Sc3ccc(OC)cc3)cc2)nc2cc(C)ccn12	23µM*	?	?	i	?
CCOC(=O)N(O)c1ccc(C=Cc2ccccc2)cc1	?	12µM*	nt	21µM*	?
O=C(N/N=C/c1ccc([N+](=O)[O-])o1)c1cn(-c2ccccc2)nc1-c1ccc(Cl)cc1	?	?	?	i	i
O=S(=O)(Nc1cccc2cccnc12)c1ccc(S(=O)(=O)N2CCCC2)cc1	?	2.9µM*	-15%	?	i
Cc1cnc(C(=O)OCc2ccc(C#N)cc2)cn1	-5%	-2%	2%	i	i
CC(=O)c1cccc(-c2ccnc3c2CC(C(=O)Nc2ccc4c(c2)OCO4)O3)c1 (stereo not drawn)	nt	nt	nt	?	6.5µM*
O=C(N/N=C/c1cc(Cl)cc([N+](=O)[O-])c1O)c1ccc2c(c1)OCO2	?	18µM*	?	i	?
CCOC(=O)N1CCN(C(=O)c2oc3ccc(S(=O)(=O)N4CC(C)CC(C)C4)cc3c2C)CC1 (stereo not drawn)	6%	0%	?	?	i
CC(C)(C)NS(=O)(=O)c1ccc2nc(NC(=O)c3cccnc3)sc2c1	nt	nt	nt	?	i
Cc1ccc(Nc2nc(N)c([N+](=O)[O-])c(NCc3ccco3)n2)cc1C	?	18%	?	12µM*	23µM*
COc1ccccc1Oc1nc2c(C)cccn2c(=O)c1/C=C(\C#N)c1nc2ccccc2[nH]1	nt	nt	nt	i	i
C=CCN1C(=O)c2ccccc2NC1c1ccc(Br)s1 (stereo not drawn)	6%	5%	-8%	?	i
SMILES	MCF10A rereplic	SW480 rerep	ELG1 DNA repair	KB-V1 MDR tox	KB-3-1 tox
O=C1c2ccccc2C(c2nnnn2-c2ccc3c(c2)OCCO3)N1Cc1ccco1 (stereo not drawn)	nt	nt	nt	?	i
CCOc1ccccc1NS(=O)(=O)c1ccc(OC)c(OC)c1	16%	-24%	-17%	26µM*	i
COc1cc2c(cc1OC)C(C)N(C(=O)c1c(C)noc1C)CC2 (stereo not drawn)	9.2µM*	?	-8%	?	?
COc1ccc(-c2cnc3c(NC=O)cc(-c4ccccc4)cn23)cc1OC	nt	nt	nt	1.6µM*	1.2µM*
COc1cc(CNCc2c(C(=O)O)c(C)n(Cc3cccc(Cl)c3)c2C)cc(OC)c1OC	nt	nt	nt	i	?
CC1(C(=O)Nc2cccnc2)Cc2c(-c3ccc4c(c3)OCO4)ccnc2O1 (stereo not drawn)	nt	nt	nt	?	15µM*
O=C(NCCNc1ccc([N+](=O)[O-])cc1)c1ccco1	1%	-8%	13%	i	i
CCN(CC)C(=O)Cn1cc(S(=O)(=O)CC(=O)Nc2ccc(F)cc2F)c2ccccc21	?	6%	?	nt	nt
COC(=O)C(NC(=O)C(CC(C)C)NC(=O)C1CCC(C)CC1)C(C)C (stereo not drawn)	6%	7%	-8%	?	i
CC(C)Oc1ccc(CNC(=O)C2COc3ccccc3C2)cc1 (stereo not drawn)	nt	nt	nt	i	i
CCN(CC)C(=O)[C@H]1C[C@H](CC(=O)NCC23CC4CC(CC(C4)C2)C3)C(=O)N2CCc3c([nH]c4ccc(Cl)cc34)[C@]12C	3%	15µM*	?	?	i
COc1cccc(C2c3c(-c4ccccc4O)n[nH]c3C(=O)N2CCc2ccc(OC)c(OC)c2)c1 (stereo not drawn)	nt	nt	nt	i	i
C=C1N[C@]2(C(=O)COC(C)=O)[C@@H](C[C@H]3[C@@H]4CCC5=CC(=O)C=C[C@]5(C)[C@H]4[C@@H](O)C[C@@]32C)O1	0%	-5%	nt	nt	nt
COc1ccccc1CNC(=O)C1CCN(S(=O)(=O)c2ccc3c(c2)CCCN3C(C)=O)CC1	nt	nt	nt	i	i
COc1ccc2c(c1)-c1c(ssc1=S)C(C)(C)N2C(=O)CSC1=NCCS1	0%	6%	?	i	i
COCCCNC(=S)N/N=C/c1ccc(N(C)C)cc1Cl	?	29µM*	?	i	i
COc1ccc(/C=N/n2cnc3scc(-c4cccs4)c3c2=O)cc1OC	3%	0%	?	i	i
COC(=O)c1ccc(NC(=O)c2cccc(N3C(=O)C4C5C=CC(C6CC56)C4C3=O)c2)cc1 (stereo not drawn)	16µM*	-2%	?	?	?
Cc1ccc2[nH]cc(C(O)c3c[nH]c4ccc(C)cc34)c2c1	nt	nt	nt	i	i
COc1ccc(C(CCNCc2ccc(N(C)C)cc2)C(C)C)cc1 (stereo not drawn)	?	?	?	16µM*	i
C#CC1(O)CCC2C3CCC4=C(CCC(=O)C4)C3CCC21C (stereo not drawn)	9%	-3%	nt	1.5µM*	?
COc1ccc(-c2nnc3n2N=C(c2ccccc2)CS3)cc1OC	nt	nt	-3%	nt	nt
CC(C)Oc1ccc(C(CC(=O)NCc2ccco2)c2ccccc2)cc1 (stereo not drawn)	-1%	-2%	?	21µM*	i
